Reference: the supplement of paper PMC8726507
A number with no mark means an inactive call.

Test system: Plasmodium falciparum NF54-HGL (transmission to Anopheles stephensi)
Assay: percentage of barcode signal found in uninfected mosquitoes (transmission-blocking activity); higher = stronger blocking of transmission to mosquito, active = 80 or more
Settings: 10 µM; gametocyte preincubation time 24 h; readout time post-feed 8 days
Method: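 The mixture was fed to Anopheles stephensi in 96-well plates as blood meals tagged with DNA-barcoded Asaia bacteria. Eight days later, mosquitoes were classed infected or uninfected by luminescence (mean + 5 SD of unfed controls). Barcodes were quantified by Luminex MagPlex-TAG in the pooled uninfected and infected Asaia cultures, background-corrected, and the score is % of barcode signal in uninfected mosquitoes = 100*Iu/(Iu+Ii).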

Point of comparison: COc1cccc(OCC(=O)c2ccc(Br)cc2)c1, “percentage of barcode signal found in uninfected mosquitoes” value (shortened to “percentage of barcode signal found”) 13.7%. Against it:
- FC(F)(F)c1cnc(Sc2nnc(-c3ccncc3)o2)c(Cl)c1 — higher, 68.8%
- CS(=O)(=O)N1CCC(CCn2nc(Cc3cccc4ccccc34)c3c(N)ncnc32)CC1 — higher, 45.3%
- COc1ccc(Cl)cc1NC(=O)CN(C)C(=O)c1cnn(-c2ccccc2)n1 — higher, 64.6%
- CO[C@@H](C(=O)N1Cc2[nH]nc(NC(=O)c3ccc(N4CCN(C)CC4)cc3)c2C1)c1ccccc1 — higher, 68.7%
- N=C(N)c1ccc(OCCCCCOc2ccc(C(=N)N)cc2)cc1 — higher, 77.2%
- CC(C)(C)OC(=O)N1CCN(c2nccc(-c3ccc(-c4ccc(Cl)cc4)s3)n2)CC1 — higher, 20.6%
- N=C(N)c1ccc(-c2cc(-c3ccccc3)on2)cc1 — higher, 33.2%
- COc1ccc(-c2nc(-c3cccc(NC(=O)Cc4ccc(F)cc4)c3)no2)cc1OC — lower, 5.39%
- CCCCc1ccc(NC(=O)Nc2ccc(O[C@H]3CCCC[C@@H]3N(C)c3ccccc3)c(F)c2)cc1 — higher, 28.1%
- Cc1cccnc1NC(=O)c1cccc(OCc2c(C)noc2C)c1 — lower, -2.5%
- O=C(NC1CCCCC1)N1CCN(Cc2ccc3c(c2)OCO3)CC1 — lower, -0.671%
- COc1cncc(-c2cncc(N3CCN(c4ccncc4)CC3)n2)c1 — higher, 63.9%
- CS(=O)(=O)c1ccc(C(=O)N(CC2CCCO2)c2nc3ccccc3s2)cc1[N+](=O)[O-] (stereo not given) — higher, 63.1%
- O=C(Nc1ccnc(-c2cccnc2)n1)c1cc(C(F)(F)F)cc(C(F)(F)F)c1 — higher, 46.9%
- O=C(c1ccc(NCCO)cc1)C1C[C@H]1c1ccc(Cl)cc1 (stereo not given in full) — higher, 39.6%
- Cc1ccc(NC(=O)c2nc[nH]c2C(=O)Nc2nc3ccccc3[nH]2)c(C)c1 — higher, 73.8%
- COC(=O)c1ccc(F)cc1NS(=O)(=O)c1cccc(-c2cnn(Cc3ccccc3)c2)c1 — higher, 31.1%

Same assay, conditions: 20 µM; gametocyte preincubation time 24 h; readout time post-feed 8 days

Point of comparison: COc1ccc2nc(C)cc(OCC(=O)NCc3ccccc3)c2c1, “percentage of barcode signal found” value 2.14%. Against it:
- COc1cc(C2=NCCN2)ccc1-c1cn(-c2cccc(C3=NCCN3)c2)nn1 — higher, 46%
- NC(=O)c1cc(-c2ccsc2)ccc1OCCOc1ccccc1 — higher, 12.1%
- Nc1ncnc2c1c(-c1cnc3ccccc3c1)nn2CC1CCNCC1 — lower, -2.55%
- Cc1ccccc1CN1CCC(O)(c2ccc(Cl)c(C(F)(F)F)c2)CC1 — lower, -0.504%
- Cc1ccc(-c2cc(C(=O)Nc3cccnc3)c3cc(Br)ccc3n2)cc1 — higher, 42.5%
- CC(C)(C(=O)Nc1ccc(F)cc1)n1cc(-c2ccccc2F)cn1 — lower, 0.429%
- c1ccc2c(c1)CN(CC1CC1)CC1(CCN(Cc3c[nH]c4cnccc34)CC1)O2 — higher, 30.7%
- COc1ccc(C2=NCCN2)cc1-c1cn(-c2cccc(C3=NCCN3)c2)nn1 — higher, 16.8%
- CC(C)(C)n1nc(Cc2ccc(F)c(Cl)c2)c2c(N)ncnc21 — higher, 10.3%
- CCc1ccccc1-n1c(C)cn2c3c(=O)n(C(C(=O)OC)C(C)C)c(=O)n(C)c3nc12 (stereo not given) — higher, 54.1%
- CC(C)NCC(=O)Nc1cccc(C(=O)Nc2cccc(C(F)(F)F)c2)c1 — higher, 54%
- FC(F)(F)c1cc(NCCc2ccccc2)nc(-c2ccccn2)n1 — higher, 62.2%
- COc1cc(C(F)(F)F)nc2ccc(C)c(N)c12 — lower, -0.0386%
- CCS(=O)(=O)N(Cc1ccco1)Cc1cc2ccc(C)cc2nc1O — lower, -1.14%
- O=C(Nc1ccccc1-c1nc2c(C(=O)O)cccc2o1)c1ccccc1 — higher, 27.2%
- O=C(Nc1nnc(S)s1)c1cc(Br)ccc1Cl — higher, 18.9%
- O=C(C1CCN(c2nnc(-n3cccc3)s2)CC1)N1CCC(Cc2ccccc2)CC1 — higher, 28.5%
- CNCCC(Oc1ccc(C(F)(F)F)cc1)c1ccccc1 (stereo not given) — higher, 27.5%

For CC[P](CC)(CC)=[Au][S][C@H]1O[C@@H](COC(C)=O)[C@H](OC(C)=O)[C@@H](OC(C)=O)[C@@H]1OC(C)=O, the “percentage of barcode signal found” value was 99% (active).
CC(C)(CN)c1nc(-c2ccc(Cl)c(O)c2)c(-c2ccnc(N)n2)[nH]1 was tested, and the “percentage of barcode signal found” value was 80.9% (active).
With Cc1nc(-c2ccccn2)nc(N(C)CCc2ccccc2)c1Cl the “percentage of barcode signal found” value was 92% (active).
